Bioassay records deposited in PubChem BioAssay by several laboratories.
Jurkat NFkB inh = lowers PMA/ionomycin-induced NF-kB signal in Jurkat cells; PMA/ionomycin-induced NF-kB luciferase reporter, luminescence; inhibition, % at 4 µM; 330,000 compounds, 0.53% hits; AID 435003; in the data active = inhibition above about 50%
697 NFkB inh = lowers PMA/ionomycin-induced NF-kB signal in 697 B cells; AID 435022; 697 B-cell NF-kB luciferase reporter, 16 h; 330,000 compounds, 0.33% hits; inhibition, % at 4 µM; in the data active = inhibition above about 35%
Gli-Sufu antag = blocks Gli-Sufu signaling in a luciferase reporter; inhibition, % at 5 µM; Sufu-KO-LIGHT fibroblasts, Gli luciferase reporter luminescence; 340,000 compounds, 0.74% hits;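 active = inhibition above about 55%, limit read from the data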;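 note: 0% = DMSO-treated cells and 100% = wells with medium but no cells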
Mdm2 MdmX PPI = disrupts the human Mdm2-MdmX interaction. O15151+Q00987. SaOS-2 split-luciferase Mdm2/MdmX complementation, luminescence. inhibition, % at 8 µM. 330,000 compounds, 3% hits. AID 485346;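 active = inhibition of at least 50% at 8 µM in the primary screen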
Target sequence (O15151 whole entry, looked up): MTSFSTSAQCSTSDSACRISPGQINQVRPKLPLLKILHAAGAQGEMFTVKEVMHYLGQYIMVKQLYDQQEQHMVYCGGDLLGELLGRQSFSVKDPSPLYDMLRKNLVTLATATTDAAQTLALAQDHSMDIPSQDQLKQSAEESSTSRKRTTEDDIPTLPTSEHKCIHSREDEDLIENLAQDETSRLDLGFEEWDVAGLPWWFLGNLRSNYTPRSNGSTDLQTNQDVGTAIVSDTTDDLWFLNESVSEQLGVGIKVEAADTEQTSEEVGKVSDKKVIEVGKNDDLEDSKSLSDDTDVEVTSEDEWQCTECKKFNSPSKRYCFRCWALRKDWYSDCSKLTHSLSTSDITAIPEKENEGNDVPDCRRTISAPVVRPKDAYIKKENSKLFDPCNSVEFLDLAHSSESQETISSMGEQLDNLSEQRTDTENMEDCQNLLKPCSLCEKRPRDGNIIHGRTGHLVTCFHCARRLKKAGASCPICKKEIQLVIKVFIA
Target sequence (Q00987 whole entry, looked up): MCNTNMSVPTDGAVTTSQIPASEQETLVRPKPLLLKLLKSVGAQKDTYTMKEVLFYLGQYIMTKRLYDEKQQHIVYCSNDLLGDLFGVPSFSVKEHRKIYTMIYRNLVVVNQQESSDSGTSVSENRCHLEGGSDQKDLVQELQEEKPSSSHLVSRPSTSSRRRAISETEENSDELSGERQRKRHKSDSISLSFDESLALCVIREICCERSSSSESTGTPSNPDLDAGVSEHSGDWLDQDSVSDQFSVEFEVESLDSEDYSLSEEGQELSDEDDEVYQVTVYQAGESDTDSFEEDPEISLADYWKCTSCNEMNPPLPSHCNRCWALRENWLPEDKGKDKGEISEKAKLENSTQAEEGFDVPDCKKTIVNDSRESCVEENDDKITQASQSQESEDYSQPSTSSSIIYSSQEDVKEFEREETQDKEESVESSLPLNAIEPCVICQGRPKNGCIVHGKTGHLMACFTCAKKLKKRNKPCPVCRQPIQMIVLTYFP
Beta apoptosis = blocks beta cell apoptosis; INS-1E cytokine-induced death, ATP luminescence, 48 h; percent of positive-control rescue, neutral wells zero; protection from apoptosis, % (test concentration not listed); 300,000 compounds, 0.8% hits; AID 435005;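 active = Every replicate reaches about 75%, or at least half do and their mean reaches it too, limit read from the data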;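 note: 0% = cytokine-treated negative control wells and 100% = positive control rescue; higher means more ATP so stronger rescue from cytokine killing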
Mdm2-MdmX conf = confirmation of human Mdm2/MdmX interaction inhibitors | shares compounds with Mdm2 MdmX PPI | Mdm2-MdmX binding, luminescent assay | inhibition, % at 8 µM | 10,000 compounds, 55% hits | AID 489028; in the data active = inhibition above about 40%
Full FLuc ctr = full-length luciferase inhibition in Mdm2/MdmX counter-screen; shares compounds with Mdm2 MdmX PPI; SaOS-2 full-length luciferase counterscreen, luminescence; inhibition, % at 8 µM; 6,200 compounds, 77% hits; AID 504607;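 active = mean inhibition at 8 µM reaching about 37%, which flags the compound as non-specific, limit read from the data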;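 note: p53-null SaOS-2 cells with luciferase driven by a doxycycline-inducible promoter; compound on cells about two nights before reading with doxycycline added after day one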
Active calls of the source: *. The list is not random: actives were taken first. Their share in the collection is about 4%.

O=C(/C=C/c1cn(-c2ccccc2)nc1-c1cccnc1)c1ccco1 was read as Jurkat NFkB inh 13, 697 NFkB inh 12, Gli-Sufu antag -2, Mdm2 MdmX PPI 52*, Beta apoptosis -5 and Mdm2-MdmX conf 34.
CCOCCCN(Cc1ccco1)C(=O)c1cc2c(=O)[nH]c3ccc(C)cc3c2s1 was read as Jurkat NFkB inh 21, 697 NFkB inh 9, Gli-Sufu antag -15, Mdm2 MdmX PPI 56*, Beta apoptosis 3 and Mdm2-MdmX conf 34.
For COC(=O)c1ccc(NS(=O)(=O)c2cc3c4c(c2)CCC(=O)N4CCC3)cc1 the results were Jurkat NFkB inh -17, 697 NFkB inh 12, Gli-Sufu antag 0, Mdm2 MdmX PPI 1 and Beta apoptosis -1.
For O=C(N/N=C/c1cccc(O)c1)c1ccc(NC(=O)C2CCCCC2)cc1 the results were Jurkat NFkB inh 7, 697 NFkB inh -19, Gli-Sufu antag 3, Mdm2 MdmX PPI 30 and Beta apoptosis 5.
CCc1ccc2[nH]c3nc(SCc4nnc(-c5ccc(C)cc5)o4)nnc3c2c1 was read as Jurkat NFkB inh 11, 697 NFkB inh -1, Gli-Sufu antag -30, Mdm2 MdmX PPI 70*, Beta apoptosis 1 and Mdm2-MdmX conf 27.
`O=C(c1ccccc1F)N1CCN(c2cnn(-c3cccc(Cl)c3)c(=O)c2Cl)CC1` gave Jurkat NFkB inh -2, 697 NFkB inh -41, Gli-Sufu antag 2, Mdm2 MdmX PPI -21 and Beta apoptosis 29.
For Cc1ccc2nc(N(CCN3CCOCC3)C(=O)CCS(=O)(=O)c3ccccc3)sc2c1 the results were Jurkat NFkB inh -62, 697 NFkB inh -30, Gli-Sufu antag -34 and Mdm2 MdmX PPI 19.
For N#CCC(=O)N/N=C/c1cn(Cc2ccc(Cl)c(Cl)c2)c2ccccc12 the results were Jurkat NFkB inh 8, 697 NFkB inh 19, Gli-Sufu antag 5, Mdm2 MdmX PPI 73*, Mdm2-MdmX conf 47* and Full FLuc ctr 53*.
`CCOC(=O)c1c(NC(=O)CN2CCN(C(=O)c3ccco3)CC2)sc2c1CCCC2` gave Jurkat NFkB inh -14, 697 NFkB inh 4, Gli-Sufu antag 4, Mdm2 MdmX PPI 56*, Beta apoptosis 1 and Mdm2-MdmX conf 15.
Screening C=C(C)COc1ccc(-c2n[nH]c(C)c2-c2ccc(OC)cc2)c(O)c1 returned Jurkat NFkB inh 17, 697 NFkB inh 5, Gli-Sufu antag 10, Mdm2 MdmX PPI 61*, Beta apoptosis 29, Mdm2-MdmX conf 49* and Full FLuc ctr 71*.
Screening COc1cc(/C=C2\SC(=S)N(CCC(=O)Nc3ccc(O)cc3)C2=O)cc(OC)c1OC returned Jurkat NFkB inh -1, 697 NFkB inh -19, Gli-Sufu antag -3, Mdm2 MdmX PPI 92*, Beta apoptosis 4 and Mdm2-MdmX conf 15.
Screening Cc1cc(NC(=O)CN2C(=O)NC3(CCC(C)CC3)C2=O)no1 (centres undefined) returned Gli-Sufu antag 1 and Beta apoptosis -3.
`Cc1cc(C(=O)COC(=O)c2ccccc2Br)c(C)n1CC1CCCO1` (centres undefined) gave Jurkat NFkB inh 46, 697 NFkB inh -35, Gli-Sufu antag 76*, Mdm2 MdmX PPI 91*, Beta apoptosis 9, Mdm2-MdmX conf 93* and Full FLuc ctr 39*.
For O=C(CCCN1C(=O)/C(=C/c2ccccc2Cl)SC1=S)NNC(=O)c1cccnc1 the results were Jurkat NFkB inh -35, 697 NFkB inh 2, Gli-Sufu antag -17, Mdm2 MdmX PPI -4 and Beta apoptosis 0.
`CC(Sc1ccc(Cl)cc1)C(=O)Nc1ccc2c(c1)OCO2` (centres undefined) gave Jurkat NFkB inh -8, 697 NFkB inh 1, Gli-Sufu antag -5, Mdm2 MdmX PPI -7 and Beta apoptosis 2.
For CC1CCCN(c2ncnc3c2cnn3-c2ccccc2)C1 (centres undefined) the results were Jurkat NFkB inh -102, 697 NFkB inh -220, Gli-Sufu antag 2, Mdm2 MdmX PPI 52*, Beta apoptosis 6, Mdm2-MdmX conf 52* and Full FLuc ctr 192*.
CCCC(=O)Nc1ccc2oc(-c3cncc(Br)c3)nc2c1 was read as Jurkat NFkB inh -119, 697 NFkB inh -111, Gli-Sufu antag -74, Mdm2 MdmX PPI -84 and Beta apoptosis -10.
Screening CSCCC(NC(=O)COc1ccccc1)C(=O)N1CCCC(C(F)(F)F)C1 (centres undefined) returned Jurkat NFkB inh -1, 697 NFkB inh 26, Gli-Sufu antag 1 and Mdm2 MdmX PPI -4.
C/C(=N\NC(=O)c1cc(C2CC2)nc2ccccc12)c1ccc(O)cc1O was read as Jurkat NFkB inh 26, 697 NFkB inh -19, Gli-Sufu antag 18, Mdm2 MdmX PPI 75*, Beta apoptosis 95*, Mdm2-MdmX conf 78* and Full FLuc ctr 38*.
For COc1cc(C(=O)NC(=S)N(CCc2ccccc2)CCc2ccccc2)cc(OC)c1OC the results were Jurkat NFkB inh 2, 697 NFkB inh -14, Gli-Sufu antag 10, Mdm2 MdmX PPI 52*, Mdm2-MdmX conf 53* and Full FLuc ctr 50*.
For CC(=O)Oc1ccc(/C=N/NC(=O)CCSc2ccccc2)cc1 the results were Jurkat NFkB inh 4, 697 NFkB inh 3, Gli-Sufu antag 22, Mdm2 MdmX PPI 4 and Beta apoptosis -1.
O=C1c2ccccc2C(=O)C2OC12 (centres undefined) was read as Jurkat NFkB inh 6, 697 NFkB inh 6, Mdm2 MdmX PPI 72*, Beta apoptosis -49, Mdm2-MdmX conf 31 and Full FLuc ctr 44*.
For CC[C@@H]1C=C(C(=O)O)[C@H](c2ccc(OC)c(OC)c2)N1S(=O)(=O)c1ccc(C)cc1 the results were Jurkat NFkB inh -1, 697 NFkB inh -6, Gli-Sufu antag 4, Mdm2 MdmX PPI -17 and Beta apoptosis -5.
For COc1ccc(-c2nc(NC(=O)C3CC(=O)N(c4ccc5c(c4)OCCO5)C3)sc2C)cc1 (centres undefined) the results were Jurkat NFkB inh 23, 697 NFkB inh -18, Gli-Sufu antag 14, Mdm2 MdmX PPI 66*, Beta apoptosis 43, Mdm2-MdmX conf 58* and Full FLuc ctr 36*.
Screening Cc1ccc(C)c(OCCC(=O)OC(C)C(=O)Nc2c(C)n(C)n(-c3ccccc3)c2=O)c1 (centres undefined) returned Jurkat NFkB inh 15, 697 NFkB inh 7, Gli-Sufu antag 1, Mdm2 MdmX PPI 32 and Beta apoptosis -2.
`C=C1CCC[C@]2(C)C[C@H]3OC(=O)C(CNC(C)(CO)CO)[C@H]3CC12` (some centres undefined) gave Jurkat NFkB inh 23, 697 NFkB inh 17, Gli-Sufu antag 8, Mdm2 MdmX PPI 63*, Beta apoptosis -39, Mdm2-MdmX conf 31 and Full FLuc ctr 55*.
`CCCN1CCC2(CC1)C(C#N)=C(N)Oc1c2sc2nc(C)cc(C)c12` gave Jurkat NFkB inh -2, 697 NFkB inh -49, Gli-Sufu antag -14, Mdm2 MdmX PPI -2 and Beta apoptosis 5.
For COc1ccc(C(CCNCc2ccc(N(C)C)cc2)C(C)C)cc1 (centres undefined) the results were Jurkat NFkB inh 6, 697 NFkB inh -2, Gli-Sufu antag -2, Mdm2 MdmX PPI 49 and Beta apoptosis 37.
